Results reported in PubChem BioAssay (NCI).
Compounds without any hit were thinned out: in the full panel of roughly 83,000, 20% have a hit.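 Results are percent growth after 48 hours of single-concentration exposure. 100 means growth as in untreated cells, lower positive values show inhibition; negative values down to -100 show cell death.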 A number with no mark means an inactive call. Active and inactive are the calls of the source. How the source made its calls: active means growth percent below 10; inactive means the rest.

Key:
Assay in all cases: NCI-60 one-dose screen, 48 h (100 = growth as untreated, 0 = no growth, -100 = all killed)
Settings in all cases: 10 µM unless noted
HCT-15 colon = test system: HCT-15 colon
HT29 colon = test system: HT29 colon
SNB-75 CNS = test system: SNB-75 CNS
SNB-19 CNS = test system: SNB-19 CNS
U251 CNS = test system: U251 CNS
PC-3 prostate = test system: PC-3 prostate
SK-MEL-5 melanoma = test system: SK-MEL-5 melanoma
UACC-62 melanoma = test system: UACC-62 melanoma
SK-MEL-28 melanoma = test system: SK-MEL-28 melanoma
LOX IMVI melanoma = test system: LOX IMVI melanoma

| Compound | growth (HCT-15 colon) | growth (HT29 colon) | growth (SNB-75 CNS) | growth (SNB-19 CNS) | growth (U251 CNS) | growth (PC-3 prostate) | growth (SK-MEL-5 melanoma) | growth (UACC-62 melanoma) | growth (SK-MEL-28 melanoma) | growth (LOX IMVI melanoma) |
| --- | --- | --- | --- | --- | --- | --- | --- | --- | --- | --- |
| CC1(C)CC[C@]2(C(=O)NCCCCCCN(CCCN)CCCN)CC[C@]3(C)C(=CC[C@@H]4[C@@]5(C)CC[C@H](O)C(C)(C)[C@@H]5CC[C@]43C)[C@@H]2C1 | 105% | 110% | 95.5% | 96.5% | 94% | 103% | 101% | 88.1% | 107% |  |
| Nn1c(=O)n(-c2cccc(C(F)(F)F)c2)c(=O)c2cc(-c3ccc(F)cc3F)ccc21 | 10.6% | 60.8% | -16.5% (active) | 9.55% (active) | 5.07% (active) | -3.92% (active) | -51.6% (active) | 1.73% (active) | 28% | 0.654% (active) |
| Nc1ccc(Nc2ncnc3sc4c(c23)CCN(Cc2ccccc2)C4)cc1 | 100% | 101% | 88.7% | 97.2% | 102% | 89.1% | 96.6% | 87.8% | 102% |  |
| CCCC/C(=C\c1ccc(O)c(O)c1)C(=O)NC(Cc1ccccc1)C(=O)C(=O)NCCc1ccc(OC)cc1 (centres undefined) | 93.4% | 105% | 86.9% | 91.2% | 103% | 94.4% | 98.9% | 86.6% | 102% | 89.4% |
| CC(C)(C)c1cc(NC(=O)Nc2ccc(-c3cn4c5c(sc4n3)CCc3cn(CCCN4CCCCC4)cc3-5)cc2)no1 | -82.7% (active) | -50.7% (active) | 39.5% | -83.5% (active) | -86.3% (active) | -74.8% (active) | -51.9% (active) | 98% | -89.8% (active) |  |
| CN(C)c1ccc(/C=N/Nc2nc(N/N=C/c3ccc(N(C)C)cc3)nc(N3CCCCC3)n2)cc1 | 0.121% (active) | -4.67% (active) | 101% | 86% | 50% | 84.8% | 86.7% | 101% | 41.7% | -73.3% (active) |
| Cc1cc(NS(=O)(=O)c2ccc(NC(=O)CSc3nc4ccccc4c(=O)n3-c3ccccc3)cc2)no1 | 106% | 104% | 77.3% | 94.2% | 100% | 95% | 98.4% | 88.6% | 95.9% |  |
| Cc1ccc(NC2=C(Cl)C(=O)c3nc(C)ccc3C2=O)c(C)c1 | -57.7% (active) | 80.5% | 87.9% | 30.5% | 22.6% | 22.6% | -50.2% (active) | 18.5% | 30.9% | -29.2% (active) |
| COc1cc(/C=C2/C(=O)Nc3ccc(Cl)cc32)ccc1OCc1ccc(Cl)cc1 | 86.5% | 94.1% | 77.7% | 91.3% | 50.7% | 84.2% | 89.2% | 70.2% | 103% |  |
| CSc1ccc(/C(=N/N=C(N)N)c2ccc(F)cc2)cc1 | 6.59% (active) | 4.2% (active) | 44.2% | 25.7% | 11.2% | 20% | -11.3% (active) | 36.2% | 60.9% |  |
| CNC(=O)c1cc(N2CCc3cc(NC(=O)Nc4ccc(N5CCOCC5)c(C(F)(F)F)c4)ccc32)ccn1 | 5.54% (active) | 28.5% | 38.6% | 23.1% | 29.2% | 7.98% (active) | 12.9% | -29.8% (active) | 49.8% |  |
| CCC(=C(c1ccc(OCCN2CCCCCC2)cc1)c1ccc(OCCN2CCCCCC2)cc1)c1ccc(Cl)cc1 | -58.9% (active) | -44.7% (active) | 62% | -21.3% (active) | -69.8% (active) | 27.7% | 21.5% | -35.4% (active) | -82% (active) | -89.6% (active) |
| CC/C(=C(/c1ccc(Cl)cc1)c1ccc(OCCN)cc1)c1ccccc1 | 55.7% | 79.9% | 110% | 99.8% | 92.6% | 103% | 99.1% | 107% | 108% |  |
| CC(C)[C@H]1c2[nH]c3ccccc3c2C[C@H]2C(=O)N(CCCCCCC(=O)NO)CC(=O)N12 | 97.5% | 77.4% | 62.9% | 86.7% | 81% | 86% | 75% | 56.2% | 71.7% | 72.7% |
| Nc1cc(C(=O)N/N=C\c2ccc(OC(F)F)c(OC3CCCC3)c2)nn1CC(O)c1ccccc1 (centres undefined) | 99.1% | 98.2% | 84.1% | 96.4% | 94.7% | 80.7% | 97.1% | 89.4% | 115% |  |
| NNc1nnc2nc(Nc3ccccc3)nc(Nc3ccc(S(N)(=O)=O)cc3)n12 | 100% | 108% | 90.6% | 102% | 105% | 103% | 101% | 95.8% | 106% |  |
| Cc1[nH]c(C(=O)Nc2ccccc2OCc2cccc(C(=O)NC3CCNC3)c2)c(Cl)c1Cl (centres undefined) | 35.2% | -47.7% (active) | 73.6% | 9.65% (active) | -56.2% (active) | 59.1% | 97.6% | 75% | -44.4% (active) | -85.1% (active) |
| CC(Nc1ncnc2ccc(-c3cnc(N)nc3)cc12)c1ccccc1 (centres undefined) | 22.4% | 43.1% | 31.1% | 40% | 47% | 29.7% | 26.4% | 28.5% | 50.2% |  |
| Clc1ccc(CSc2nnc(-c3ccc(Cl)cc3)n2-c2ccccc2)cc1 | 93.3% | 84% | -0.642% (active) | 62% | 81.2% | 71% | 94.3% | 85.8% | 98.8% | 88.6% |
| CCS(=O)(=O)Nc1ccc(C(=O)CC2(O)C(=O)Nc3ccccc32)cc1 (centres undefined) | 100% | 113% | 69.2% | 101% | 105% | 92.4% | 99.8% | 96.9% | 109% |  |
| Fc1cccc(Cl)c1/C=N/Nc1nc(N/N=C/c2c(F)cccc2Cl)nc(N2CCCCC2)n1 | 3.94% (active) | 3.5% (active) | 37.5% | 25.8% | 26.8% | 18.7% | -59.1% (active) | 18.3% | 44.9% |  |
| C/C(=N/N)c1nnn(-c2ccc(Br)cc2)c1C | 103% | 106% | 98.1% | 97.9% | 98.6% | 95.8% | 99.6% | 98.1% | 99.2% | 86.2% |
| CCCc1cc2cc(-n3nc(CC)c4c3CC(C)(C)CC4=O)cc(NC3CCC(O)CC3)c2c(=O)[nH]1 (centres undefined) | 17% | 7.9% (active) | -6.85% (active) | 30.6% | 27.8% | 32.8% | 14.1% | 26.6% | 40.8% | 23.7% |
| O=C(/C=C/c1cc(Cl)ccc1Cl)Nc1ncc(Cc2ccc(Cl)cc2)s1 | 7.86% (active) | -22.8% (active) | 0.161% (active) | 19.1% | 2.48% (active) | 27.3% | 5.45% (active) | 29.1% | 52.6% |  |
| CCOC(=O)c1c(N)c(C#N)cn1Cc1ccc(Cl)cc1Cl | 48.8% | 80.4% | 47.3% | 68.7% | 64.1% | 71.5% | 78% | 59.8% | 92.6% |  |
| CCOC(=O)C(=O)Nc1ccc2c(ccn2C(=O)c2cccc(F)c2)c1 | 95.8% | 101% | 74.3% | 91.6% | 105% | 99.6% | 96.3% | 93.5% | 99.1% | 96.3% |
| N#Cc1cnc2ccc(-c3cnc4n[nH]nc4c3)cc2c1N1CCc2cc(F)c(Cl)cc21 | 12.3% | 28.1% | -0.117% (active) | 16.4% | 21.1% | 20.4% | -45% (active) | 2.13% (active) | 13.4% |  |
| CCOC(=O)c1c(NC(=O)c2ccc(C(F)(F)F)cc2)sc2c(CN3CCN(C)CC3)c(O)ccc12 | -72.9% (active) | -52.1% (active) | 63.8% | -27.3% (active) | -88% (active) | -79% (active) | 64.4% | 28.8% | -82.3% (active) | -93.1% (active) |
